Screening results (PubChem)
Shown are actives, neighbours in structure and some others; about 11% of the full set was active somewhere.
USP28 inh: blocks human USP28 ubiquitin-rhodamine cleavage; Q96RU2; purified USP28, Ub-rhodamine cleavage fluorescence, 30 min; inhibition, % at 25 µM; 47,000 tested, 3% active; AID 1645857
USP17 block: blocks human USP17 ubiquitin-rhodamine cleavage | A8MUK1 | purified USP17, Ub-rhodamine cleavage fluorescence, 3 h | inhibition, % at 50 µM | 47,000 tested, 6.5% active | AID 1645855
USP30 inh: inhibitors of human USP30 deubiquitinase | purified USP30, Ub-rhodamine cleavage fluorescence | inhibition, % at 25 µM | 47,000 tested, 5.3% active | AID 1645860
Target sequence (Q70CQ3 whole entry, looked up): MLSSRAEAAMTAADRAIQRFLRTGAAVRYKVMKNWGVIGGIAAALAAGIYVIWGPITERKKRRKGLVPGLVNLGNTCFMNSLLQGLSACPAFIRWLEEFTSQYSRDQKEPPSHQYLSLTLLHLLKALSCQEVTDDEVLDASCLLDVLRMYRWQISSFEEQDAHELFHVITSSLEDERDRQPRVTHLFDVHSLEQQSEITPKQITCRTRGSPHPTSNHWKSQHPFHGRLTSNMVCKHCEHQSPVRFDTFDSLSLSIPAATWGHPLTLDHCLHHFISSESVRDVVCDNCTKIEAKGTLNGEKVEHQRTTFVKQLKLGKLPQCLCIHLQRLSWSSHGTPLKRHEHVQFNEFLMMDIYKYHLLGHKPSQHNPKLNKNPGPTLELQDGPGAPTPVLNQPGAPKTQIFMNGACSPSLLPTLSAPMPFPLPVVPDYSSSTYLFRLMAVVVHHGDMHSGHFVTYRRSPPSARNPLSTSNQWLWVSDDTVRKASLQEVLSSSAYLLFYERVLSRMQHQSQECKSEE
OTUD3 inh: inhibitors of human OTUD3 deubiquitinase; Q5T2D3; purified OTUD3, Ub-rhodamine fluorescence, 2 h; inhibition, % at 25 µM; 47,000 tested, 0.7% active; AID 1645858
* = called active by the depositor; i = inactive; nt = not tested or not shown. No stated cut-off is given here; in the data, active means inhibition above about 30%; inactive means the rest.

SMILES	USP28 inh	USP17 block	USP30 inh	OTUD3 inh
CCN(CC)C(=O)c1sc(NC(=O)/C=C/c2c(F)cccc2Cl)c(C#N)c1C	17	62*	-29	23
O=C(CSc1nc2ccccc2n1S(=O)(=O)c1ccc(Br)cc1)Nc1ccc([N+](=O)[O-])cc1Cl	54*	-10	-48	15
Cc1cc(=O)n(CC(=O)NCc2ccccc2Cl)c(N2CCOCC2)n1	0	7	2	3
Cc1ccccc1CNC(=O)c1cc2occc2c(Nc2ccc(F)cc2)n1	20	23	3	8
COc1ccc(C(C(=O)NC2CCCCC2)N(C(=O)CCCC(=O)Nc2ccccn2)c2ccccc2C)cc1 (centres undefined)	6	56*	11	-6
O=C(Nc1cccc(S(=O)(=O)N2CCCC2)c1)c1ccc(OCC2CCCO2)cc1 (centres undefined)	36*	10	19	0
O=C(Nc1ccc(Cn2cnc(-c3nc(-c4ccccc4)no3)c2)cc1)c1ccccc1F	23	nt	32*	9
COC(=O)c1ccccc1NC(=O)CSc1nnc(-c2ccc(C(C)(C)C)cc2)n1C1CCCC1	12	15	52*	-37
Cc1nc(-c2cccs2)cc(-c2cccc(Cl)c2)c1C#N	15	18	37*	14
Cc1sc2c(=O)n(C(C)C)cnc2c1C(=O)Nc1ccccc1F	-7	-1	-2	-2
Cc1ccccc1CC(=O)NCc1noc(-c2ccccc2)n1	-6	-6	-9	-8
COc1cccc(C(=O)Nc2ccc3c(c2)N(C(C)=O)CCC3)c1	0	-7	-48	-9
O=C(Nc1ccc(NC(=O)c2ccccc2O)cc1)Nc1ccc(OCc2ccccc2)cc1	-115	-19	-479	-60
Cc1ccc(NC(=O)c2cnc3ccccc3n2)cc1Cl	-30	2	-162	-30
C=C1O[C@](CO)(n2cnc3c(N)ncnc32)[C@@H](O)[C@H]1O	-9	-19	-16	-3
COc1cc(O)c2c(c1)COC(=O)c1c(O)cc(C)cc1O2	13	5	9	17
O=C1NCc2ccccc2CC12CCN(Cc1cnc3ccccc3c1)CC2	4	-4	21	3
CCOC(=O)Cc1nc2ccccc2n(CC2CC2)c1=O	0	-13	-15	-4
CCc1nnc(NC(=O)c2nnn(-c3ccccc3Cl)c2C)s1	60*	11	37*	17
O=C(Nc1ccc(F)cc1)Nc1ccc2ccccc2n1	10	18	31*	5
Cc1ccc(NC(=O)CSc2nc3ncccc3[nH]2)c(C)c1	-6	-12	-37	-9
Cc1c(C(=O)Nc2ccc(-c3nnc4n3CCCCC4)cc2)oc2c1ccc1ccccc12	68*	-3	-12	0
COc1cccc(CNCc2c(C(=O)O)c(C)n(-c3ccccc3)c2C)c1OC	1	7	-17	-3
Cc1cccn2c(=O)cc(CN3CCCCC3c3nc4ccccc4s3)nc12 (centres undefined)	-6	4	-46	-11
Fc1cccc(Cl)c1C1Nc2ccccc2-c2nc3ccccc3n21 (centres undefined)	2	1	9	-9
SMILES	USP28 inh	USP17 block	USP30 inh	OTUD3 inh
CC1(O)CC(=O)c2c(cc3cc(O)cc(O)c3c2O)C1 (centres undefined)	68*	77*	-21	75*
N#Cc1cnc2ccc(F)cc2c1N1CCC(C(=O)N2CCCCC2)CC1	4	4	26	17
N#Cc1ccc(Cl)cc1NC(=O)COC(=O)c1c2c(nc3ccccc13)CCN(Cc1ccccc1)C2	-112	-65	-463	-104
COc1ccc(/C=C/C(=O)Nc2nc3n(n2)C(c2ccccc2)CC(=O)N3)cc1OC (centres undefined)	13	26	24	12
COc1ccc(OC)c(-c2cc(C(=O)Nc3c(C)nn(Cc4ccccc4)c3C)no2)c1	80*	3	-72	0
Cc1ccc(N2CC(C(=O)Nc3nnc4n3CCCS4)CC2=O)cc1 (centres undefined)	-8	-10	0	-7
Cn1c(COc2ccccc2)nnc1SCC(=O)Nc1ccc(N2CCOCC2)cc1	58*	22	31*	14
CCC(NC(=O)c1ccc2c(c1)OCO2)c1ccccc1 (centres undefined)	-10	-22	3	-10
NC(=O)c1ccccc1NC1c2ncccc2C(=O)N1Cc1ccccc1 (centres undefined)	6	2	-18	1
CC(=O)N1CCCC(c2nc(N3CCOCC3)ncc2-c2cccnc2)C1 (centres undefined)	24	23	37*	18
O=C(COc1ccc(Cl)cc1-n1cnnc1)Nc1cccc(O)c1	-43	-46	-138	-27
COc1cccc(/C=C2\C(=O)N(c3cccc(C)c3)C(=O)c3ccccc32)c1	5	43*	-9	-5
c1ccc(-n2nnc(-c3noc(-c4cccnc4)n3)c2-c2ccncc2)cc1	11	16	54*	9
Clc1cccc(COc2ccc(-n3cnnn3)cc2)c1	49*	12	18	6
Cc1cc(C)cc(NC(=O)C2CCCN(S(=O)(=O)N3CCOCC3)C2)c1 (centres undefined)	9	1	8	8
COC(=O)c1ccc(Cn2cnc3ccc(F)cc3c2=O)o1	87*	11	28	5
Cc1cc(-c2ccc(S(=O)(=O)NCc3ccc(Cl)cc3)s2)on1	59*	77*	59*	3
Cc1ccc(CNC(=O)c2ccccc2OCc2ccc(Cl)cc2)cc1	17	11	24	12
CN(C)S(=O)(=O)c1ccc(S(=O)(=O)NCCc2ccc3c(c2)OCO3)cc1	19	16	45*	12
COc1ccc(Cl)cc1C(=O)Nc1cc(C)cc(C)n1	-15	46*	9	-9
O=S(=O)(Nc1cccc(-c2nnc(Cc3ccc4c(c3)OCO4)o2)c1)c1ccccc1	32*	11	27	9
CC(C)c1ccc(NC(=O)c2cc(=O)n(C)c3c2c(=O)n(C)c(=O)n3C)cc1	-31	-41	-158	-18
Cn1ncc2c(N3CCSCC3)nc(C(=O)NC3CC3)nc21	5	4	7	13
O=C(Oc1cccc(NC2=NS(=O)(=O)c3ccccc32)c1)c1ccc(S(=O)(=O)N2CCCCC2)cc1	nt	52*	nt	0
CC(=O)N1CCOc2cc(S(=O)(=O)N3CCCC3c3cc(C)no3)ccc21 (centres undefined)	52*	7	20	19
CCOc1nc2cccnc2n(CC(=O)Nc2ccc(CC)cc2)c1=O	-29	17	-91	-19
Cc1cc(C)n2ncc(C(=O)NCCc3ccc(Cl)cc3)c2n1	30*	-5	-12	-6
O=C(C1CCCN(S(=O)(=O)N2CCCCC2)C1)N1CCN(c2ccccc2)CC1 (centres undefined)	-13	-14	-15	-9
Cc1cc(O)c2c(c1)[C@H](O)[C@]13Cc4cc(O)c5c(c4[C@H]1C=C[C@@H](O)[C@H]3OC2=O)C(=O)c1c(O)ccc(O)c1C5=O	-130	-85	-469	-124
